Measured values taken from PubChem BioAssay.
Activity calls are given as the source filed them.

What was measured:
Albumin (Bos taurus) = Albumin (Bos taurus) (UniProt P02769); assay: bovine serum albumin binders on microarray, profiling panel, artefact control for SMM control protein annotation, biochemical, small-molecule microarray, Alexa647 label, 635/667 nm fluorescence (AID 1118); details: BSA-A647 binding, fluorescence 635 nm, higher = more signal;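 further: score merges 667 nm emission intensity and signal-to-noise per printed compound spot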
Chain of Albumin (Bos taurus) (P02769 whole entry, looked up): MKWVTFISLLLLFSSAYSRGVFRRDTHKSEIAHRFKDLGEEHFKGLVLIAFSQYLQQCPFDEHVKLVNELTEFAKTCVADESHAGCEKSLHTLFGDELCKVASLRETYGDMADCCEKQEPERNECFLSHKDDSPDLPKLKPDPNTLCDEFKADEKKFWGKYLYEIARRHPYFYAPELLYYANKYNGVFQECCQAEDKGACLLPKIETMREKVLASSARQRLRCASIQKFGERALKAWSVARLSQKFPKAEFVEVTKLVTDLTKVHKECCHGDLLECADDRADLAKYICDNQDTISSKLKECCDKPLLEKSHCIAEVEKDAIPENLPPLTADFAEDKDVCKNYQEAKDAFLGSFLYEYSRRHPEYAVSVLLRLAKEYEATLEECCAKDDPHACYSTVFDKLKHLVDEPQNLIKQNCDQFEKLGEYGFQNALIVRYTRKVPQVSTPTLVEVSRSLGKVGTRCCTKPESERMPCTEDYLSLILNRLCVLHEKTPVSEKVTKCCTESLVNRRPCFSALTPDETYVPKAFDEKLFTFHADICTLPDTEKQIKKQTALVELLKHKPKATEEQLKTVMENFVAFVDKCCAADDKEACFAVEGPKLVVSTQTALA

[1] = small-molecule microarray binders of probe aXIP, primary screen, biochemical, NeuroSMM set, 635/667 nm fluorescence (AID 1119); details: higher = more signal, called active from +8 up or from −8 down;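 further: probe is the protein aXip251-270 applied at 1 µg/mL to compound-printed slides; binding of probe to printed compounds measured as 667 nm fluorescence plus signal to noise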
[2] = small-molecule binders of probe aNOTCH3, primary screen, biochemical, small-molecule microarray, 635/667 nm fluorescence (AID 1120); details: higher = more signal;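 further: probe is a biotin-tagged antibody raised against NOTCH3 rather than NOTCH3 protein; score merges spot fluorescence near 667 nm with spot signal to noise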
[3] = small-molecule binders of probe aNOTCH2, primary screen, biochemical, small-molecule microarray, 635/667 nm fluorescence (AID 1121); details: higher = more signal;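 further: score merges feature fluorescence read at 667 nm with its signal to noise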
[4] = molecular target: Carbonic anhydrase 2 (Homo sapiens) (UniProt P00918); assay: CAII small-molecule binders, profiling panel, biochemical, small-molecule microarray, Alexa647-labelled CAII (AID 1122); details: CAII-A647 binding fluorescence, higher = more signal
[5] = COS7 lysate on small-molecule microarray, probe aHis, 635 nm (AID 1123); details: COS7 cell lysate, fluorescence, higher = more signal;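 further: z-score combines 667nm fluorescence intensity with signal-to-noise per printed compound spot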
[6] = compound binding in COS7 lysate, probe aLAP1, primary screen, cell lysate, small-molecule microarray (AID 1124); details: probe aLAP1, fluorescence, higher = more signal;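 further: lysate comes from COS7 cells expressing LAP1 and is applied at 0.3 µg/mL; score merges spot fluorescence near 667 nm with signal-to-noise over triplicate slides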
Sam68 (KHDRBS1) = assay: Sam68 small-molecule binders, primary screen, biochemical, small-molecule microarray, 635 nm fluorescence (AID 1125); details: small-molecule microarray binding, higher = more signal;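 further: score merges 667 nm channel intensity with signal to noise over triplicate slides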
[7] = system: Chordin-like protein 2 (CHRDL2); assay: CHRDL2 small-molecule binders, primary screen, biochemical, small-molecule microarray, 635 nm fluorescence (AID 1126); details: small-molecule microarray binding, fluorescence 635 nm; higher = more signal;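 further: printed compound slides probed with Chrdl2 protein at 4 µg/mL for 1 h at 4 C; score merges 667 nm emission intensity with signal to noise over three replicate slides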
[8] = molecular target: Concanavalin-A (Canavalia ensiformis) (UniProt P02866); assay: ConA small-molecule binders, primary screen, artefact control for SMM control protein annotation, biochemical, small-molecule microarray, Alexa647 label, 635 nm (AID 1127); details: ConA-A647 binding fluorescence, higher = more signal;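 further: z combines 667 nm emission intensity with signal-to-noise across three replicate slides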
Chain of Concanavalin-A (Canavalia ensiformis) (P02866 whole entry, looked up): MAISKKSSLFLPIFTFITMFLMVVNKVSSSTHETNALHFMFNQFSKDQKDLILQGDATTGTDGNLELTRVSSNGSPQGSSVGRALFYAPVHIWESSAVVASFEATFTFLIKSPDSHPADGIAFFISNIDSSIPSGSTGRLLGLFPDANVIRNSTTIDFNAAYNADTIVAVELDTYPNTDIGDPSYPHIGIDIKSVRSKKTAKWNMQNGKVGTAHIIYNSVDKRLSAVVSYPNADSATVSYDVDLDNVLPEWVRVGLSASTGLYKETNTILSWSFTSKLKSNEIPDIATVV

Structure (SMILES)	composite z-score (Albumin (Bos taurus))	composite Z-score [1]	composite z-score [2]	composite z-score [3]	composite z-score [4]	composite z-score [5]	composite z-score [6]	composite z-score (Sam68 (KHDRBS1))	composite z-score [7]	composite z-score [8]
C=C[C@@H](OC)[C@H](OC(=O)Nc1ccc(SC)cc1)c1ccc(OCCO)cc1	0.687	0.0939 (inactive)	0.23	-0.101	0.361	1.89	0.35	1.34	0.207	0.89
CO[C@H]1O[C@H](CO)[C@@H](OC(=O)Nc2cccc(F)c2)[C@H](OC(=O)Nc2ccccc2-c2ccccc2)[C@H]1OC(=O)Nc1ccccc1-c1ccccc1	-0.8	0.55 (inactive)	0.206	-0.0226	0.577	2.33	0.57	1.3	0.484	0.924
CC(C)C[C@@H]1NC(=O)[C@@]23C(=O)N[C@@H](Cc4ccccc4)C2[C@H](C)[C@@]2(C)O[C@H]2C3/C=C/C/C=C\CNC(=O)[C@@H](C)NC1=O (stereo not given in full)	0.663	-0.106 (inactive)	-0.251	-0.196	0.449	-0.128	-0.217	-0.604	0.643	0.075
CCCCC=C[C@@H](NC(=O)c1ccccc1)c1ccccc1	0.943	-0.176 (inactive)	0.354	-0.0785	0.561	2.62	0.172	1.26	-0.621	1.08
C=CCC(OC(C)=O)[C@@H]1[C@@H](N(Cc2ccc(-c3cccc(C(F)(F)F)c3)o2)C(=O)c2ccc(C)cc2)c2cc(OCCCO)ccc2N1C(=O)Cc1ccc(OC)cc1 (stereo not given in full)	-0.356	0.899 (inactive)	-0.0311	-0.194	-0.26	-0.333	-0.27	-0.367	0.186	0.0203
[N-]=[N+]=NCc1ccccc1[C@@H]1OC(c2ccc(OCCCO)cc2)=N[C@]1(Cc1ccccc1N=[N+]=[N-])C(=O)N1CCCCC1	0.354	0.038 (inactive)	-0.137	-0.116	0.56	2.57	0.0904	1.22	-0.39	1.14
C=C(C(=O)CC[C@H](OC(=O)c1ccccc1-c1ccccc1C(=O)O)c1ccccc1OCCO)C(C)C	0.0198	0.292 (inactive)	-0.0035	-0.176	0.52	0.559	-0.0566	0.974	0.0958	-0.138
CCCNC(=O)[C@@]1(Sc2ccc(C)cc2)CC(=O)N(C(C)C)[C@@H]1c1ccc(CO)cc1I	-0.249	0.292 (inactive)	-0.219	-0.163	0.771	1.22	0.846	0.58	-2.46	-0.818
C=C[C@H](C)[C@H](OC(=O)Nc1ccc(OC)cc1)c1ccc(OCCO)cc1	-0.381	0.838 (inactive)	-0.279	-0.209	0.464	0.718	0.434	-0.321	-1.18	-1.35
